# From PubChem BioAssay (NCATS)
# Inconclusive results are not listed. Entries that show only a call come without a potency. Active and inactive are the calls of the source. Calls come from the whole dose curve; as a rule, active = well fitted inhibition curve with a large enough effect; inconclusive = small, poorly fitted or top-dose-only effect; inactive = no such curve, though single readings can be large or run the other way.
# Legend:
# [1] = qHTS assay for measurement of the activity of small molecule inhibitors on Zika virus induced Caspase-3 activity in human iPSC derived neural progenitor cells (hNPCs) (AID 1224857); note: nearly all actives have a fitted effect of over 65% in size
# How it was run: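 Values are percent inhibition of virus-induced caspase-3/7 signal, scaled between uninfected cells and ZIKV-infected cells. Infection used 2 FFU/cell for 6 h after 1 h compound exposure.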
# [2] = qHTS assay for measurement of the activity of small molecule inhibitors on Zika virus induced Caspase-3 activity in human astrocytoma cells (AID 1224859)
# How it was run: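 Compound added 1 h pre-infection; ZIKV 2 FFU/cell on SNB-19 cells, 6 h, 37 C/5% CO2. Caspase-Glo 3/7 luminescence; values as % inhibition of ZIKV-induced caspase activity.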
SMILES,Potency [1],outcome [2]
CC(C)Cn1cnc2c1c(=O)n(C)c(=O)n2C,inactive,inactive
CCCN(CCc1cccs1)[C@H]1CCc2c(O)cccc2C1,inactive,inactive
CCc1oc2ccccc2c1C(=O)c1cc(Br)c(O)c(Br)c1,inactive,inactive
CC1CCc2c(N3CCC(O)CC3)c(F)cc3c(=O)c(C(=O)O)cn1c23 (configuration not stated),inactive,inactive
CN1CCN(CCC(=O)N2c3ccccc3Sc3ccc(C(F)(F)F)cc32)CC1,inactive,inactive
CO[C@H]1C=CO[C@@]2(C)Oc3c(C)c(O)c4c(O)c(c(/C=N/N5CCN(C)CC5)c(O)c4c3C2=O)NC(=O)/C(C)=C\C=C[C@H](C)[C@H](O)[C@@H](C)[C@@H](O)[C@@H](C)[C@H](OC(C)=O)[C@@H]1C,inactive,inactive
CCCCCCCCNC(C)C(O)c1ccc(SC(C)C)cc1 (configuration not stated),inactive,inactive
Cc1ncc(CO)c(C=O)c1O,inactive,inactive
CCc1ccc(C(=O)C(C)CN2CCCCC2)cc1 (configuration not stated),inactive,inactive
CC(=O)Nc1ccc(OC(=O)c2ccccc2OC(C)=O)cc1,inactive,–
O=C(O)CCC(=O)Nc1ccc(S(=O)(=O)Nc2nccs2)cc1,inactive,inactive
CC(O)Cn1cnc2c1c(=O)n(C)c(=O)n2C (configuration not stated),inactive,inactive
CC(C)Nc1cccnc1N1CCN(C(=O)c2cc3cc(NS(C)(=O)=O)ccc3[nH]2)CC1,inactive,inactive
CC(C)NCC(O)c1ccc2ccccc2c1 (configuration not stated),inactive,–
C[C@]12CCC(=O)C=C1C=C[C@@H]1[C@@H]2CC[C@@]2(C)[C@H]1CC[C@@]21CCC(=O)O1,inactive,–
